Experimental findings from PubChem BioAssay (NCI) are described below.

This is part of a sample that, as a whole, favours compounds with a hit. Of some 79,000 tested, about 15% had one in any assay. Unmarked numbers belong to inactive results. The source made the active and inactive calls. No stated cut-off is given here; in the data, active means growth inhibition above about 70%; inactive means the rest.

A short description of assay [1]: NCI Yeast Anticancer Drug Screen. Data for the rad50 strain (AID 155).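 Further: 0% = growth of vehicle-only cultures of the same strain.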 To be noted: S. cerevisiae rad50 strain growth inhibition, active compounds read high; at 50.0 µM unless noted. The procedure, abridged: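 Cells are treated with compound, grown, and their growth is then scored against vehicle-only cultures of the same repair-deficient yeast strain.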
The nature of assay [2]: NCI Yeast Anticancer Drug Screen. Data for the mec2-1 strain (AID 157). Conditions: S. cerevisiae mec2-1 strain, active compounds read high; at 50.0 µM unless noted. The procedure, abridged:
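Mutant yeast (mec2-1) grown with compound; growth inhibition relative to vehicle control reported.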

Assay [3] in a line: NCI Yeast Anticancer Drug Screen. Data for the sgs1 mgt1 strain (AID 161).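 Further: 0% = growth of cultures given vehicle only.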 Conditions: S. cerevisiae sgs1 mgt1 strain, active compounds read high; at 50.0 µM unless noted. An outline of the steps: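 Compounds are added to genetically altered yeast, and growth is compared with cultures given vehicle alone to give percent inhibition.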
Assay [4] is described as follows: NCI Yeast Anticancer Drug Screen. Data for the cln2 rad14 strain (AID 165).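 Further: 0% = growth equal to vehicle treated cultures.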 Conditions: S. cerevisiae cln2 rad14 strain, active compounds read high; at 50.0 µM unless noted. The procedure, abridged:
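Readout is yeast growth inhibition versus vehicle-treated controls, using a strain with cln2 and rad14 alterations exposed to compound.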

The nature of assay [5]: NCI Yeast Anticancer Drug Screen. Data for the bub3 strain (AID 167). To be noted: S. cerevisiae bub3 mutant strain, active compounds read high; at 50.0 µM unless noted. The procedure, abridged: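 Part of a panel of yeast mutants defective in DNA damage repair or cell cycle regulation. Each strain is grown with compound, and inhibition is calculated relative to solvent-treated cultures.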

The nature of assay [6]: NCI Yeast Anticancer Drug Screen. Data for the mlh1 rad18 strain (AID 175). To be noted: S. cerevisiae mlh1 rad18 strain growth inhibition, active compounds read high; at 50.0 µM unless noted. The procedure, abridged: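 Genetically defined yeast (DNA repair-deficient) exposed to compounds; growth inhibition determined relative to vehicle.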

In the case of `N=c1oc(-c2ccccc2)cc2ccccc12`, the growth inhibition in assay [1] is 29.8%; in assay [2], -9.4%; in assay [3] it was -12.3%; in assay [4] it was -45.8%; in assay [5], 15.6%; in assay [6], 11.7%.
`CCN(CC)c1ccc2cc(C(=O)Nc3ccccc3)c(=N)oc2c1`: the growth inhibition in assay [1] was 15.5%; in assay [2], 5.45%; in assay [3], 1.8%; in assay [4], 13.7%; in assay [5], -20.2%; in assay [6], -39.1%.
`COc1ccc(-c2oc3c(CC(=O)O)cccc3c(=O)c2OC)cc1`: the growth inhibition in assay [1] was -8.75%; in assay [2] it was -15.3%; in assay [3], -25.3%; in assay [4], -14.4%; in assay [5], -12.7%; in assay [6] it was -12.3%.
Consider `CCCCCCCCCC(=O)N1CCCC(C)C1` (stereo not given), for which the growth inhibition in assay [1] is 99.5% (active); in assay [2] it was 99.7% (active); in assay [3], 99.6% (active); in assay [4] it was 98.7% (active); in assay [5], 99.2% (active); in assay [6], 99.5% (active).
For `COc1cc2c(cc1OC)C(C(N)=O)NCC2` (stereo not given), the growth inhibition in assay [1] was 10.2%; in assay [2], -35.8%; in assay [3], 25.6%; in assay [4], 12.2%; in assay [5], -7%; in assay [6], 17.6%.
For the molecule `CC1=NN2C(c3ccc([N+](=O)[O-])cc3)=CSC2=NC(C)(C)C1`, the growth inhibition is 20.6% in assay [1]; -5.6% in assay [2]; 5.7% in assay [3]; -5% in assay [4]; -4.95% in assay [5]; -11.6% in assay [6].
Take `c1ccc(-c2cnoc2-c2ccccc2)cc1`: the growth inhibition in assay [1] is 14%; in assay [2] it was 17.6%; in assay [3], 7.15%; in assay [4], -19.8%; in assay [5] it was -18.7%; in assay [6], 8.3%.
Take `N#Cc1c(-c2ccccc2)c(-c2ccccc2)nn(CCO)c1=O`: the growth inhibition was 7.35% in assay [1]; 10.8% in assay [2]; 20.9% in assay [3]; -21.8% in assay [4]; 6.4% in assay [5]; 46% in assay [6].
In the case of `CCOC(=O)C(Cc1cc(N)c(Oc2ccc(OC)cc2)c(N)c1)NC(C)=O` (stereo not given), the growth inhibition in assay [1] was -16.1%; in assay [2], -36.9%; in assay [3], -4.65%; in assay [4], 14.9%; in assay [5] it was -9.1%; in assay [6], 5.25%.
Take `CC(CC(O)C(=O)O)CC(C)(C)C` (stereo not given): the growth inhibition in assay [1] is -5.95%; in assay [2], 8.7%; in assay [3], -7.15%; in assay [4], -7.3%; in assay [5], 22.3%; in assay [6] it was 2.6%.
With `CCCCC(C(=O)CCC(=O)Nc1ccc(Cl)c(Cl)c1)C(=O)C(C)C` (stereo not given), the growth inhibition in assay [1] was -7%; in assay [2], -18.8%; in assay [3], 19.1%; in assay [4], -0.3%; in assay [5], 8.4%; in assay [6] it was -2.4%.
`Cc1cc2nc3c4ccccc4scc-3c2cc1C`: the growth inhibition is 99% (active) in assay [1]; 99.3% (active) in assay [2]; 99.3% (active) in assay [3]; 99% (active) in assay [4]; 99.1% (active) in assay [5]; 98% (active) in assay [6].
On to `NC(=O)C1OCOC2C(CO)OCOC12` (stereo not given), for which the growth inhibition in assay [1] was -1.9%; in assay [2] it was -14.4%; in assay [3], -3%; in assay [4], -52.1%; in assay [5], -7.4%; in assay [6], -6.15%.
As for `O=C(N(O)c1ccccc1Cl)C(O)(c1ccccc1)c1ccccc1`, the growth inhibition was 28.2% in assay [1]; 16.6% in assay [2]; 59.1% in assay [3]; 37% in assay [4]; 31.4% in assay [5]; 75.5% (active) in assay [6].
Consider `CCC(C)C(O)C(C)C` (stereo not given), for which the growth inhibition was 11.3% in assay [1]; -18.1% in assay [2]; -15.6% in assay [3]; 13.6% in assay [4]; -4.6% in assay [5]; 21.8% in assay [6].
For the molecule `Nc1nc(N)c(N=O)c(Nc2ccccc2)n1`, the growth inhibition was 7.75% in assay [1]; 6.9% in assay [2]; -8.35% in assay [3]; 0.45% in assay [4]; 41.6% in assay [5]; 43.4% in assay [6].
As for `Cn1c(=O)c2nc(SCC(=O)O)n(C)c2n(C)c1=O`, the growth inhibition is 3.6% in assay [1]; 6.2% in assay [2]; 7.4% in assay [3]; -10.1% in assay [4]; 5.35% in assay [5]; 3.2% in assay [6].
With `NC(=O)Cc1ccc2c3c(cccc13)CC2`, the growth inhibition in assay [1] is 15.4%; in assay [2] it was 5.45%; in assay [3], 2.45%; in assay [4], -34.2%; in assay [5] it was 11.8%; in assay [6], 9.05%.
Turning to `Clc1ccc2c(c1)C(=P(c1ccccc1)(c1ccccc1)c1ccccc1)c1cc(Cl)cc(Cl)c1-2`, the growth inhibition in assay [1] is 83.7% (active); in assay [2], 52.6%; in assay [3], 66.8%; in assay [4], 50.6%; in assay [5], 39.3%; in assay [6] it was 64.6%.
As to `COC(=O)[C@@H]1Cc2cc(O)c(O)cc2C2(CCN(C)CC2)O1`, the growth inhibition is -21.5% in assay [1]; -22.8% in assay [2]; -17.6% in assay [3]; -12.2% in assay [4]; -10.7% in assay [5]; -29.1% in assay [6].
